Assay results from PubChem BioAssay (EPA / NIEHS).
Inconclusive results are not listed. Calls of active or inactive are those of the source. The calls were made as follows: active = hit-call score of the fitted dose curve at least 0.9, where 1 is the maximum; inconclusive = response in the unintended direction; inactive = score below 0.9.

These compounds were tested against Nuclear receptor subfamily 4 group A member 2 (Homo sapiens) (UniProt P43354) (assay: ATG_NURR1_TRANS: Attagene TRANS-FACTORIAL HepG2 Assay for human Nuclear Receptor Related Protein 1 (NURR1) (AID 2282985)). Details: HepG2 Attagene TRANS reporter, mRNA readout.
Chain of Nuclear receptor subfamily 4 group A member 2 (Homo sapiens) (P43354 whole entry, looked up): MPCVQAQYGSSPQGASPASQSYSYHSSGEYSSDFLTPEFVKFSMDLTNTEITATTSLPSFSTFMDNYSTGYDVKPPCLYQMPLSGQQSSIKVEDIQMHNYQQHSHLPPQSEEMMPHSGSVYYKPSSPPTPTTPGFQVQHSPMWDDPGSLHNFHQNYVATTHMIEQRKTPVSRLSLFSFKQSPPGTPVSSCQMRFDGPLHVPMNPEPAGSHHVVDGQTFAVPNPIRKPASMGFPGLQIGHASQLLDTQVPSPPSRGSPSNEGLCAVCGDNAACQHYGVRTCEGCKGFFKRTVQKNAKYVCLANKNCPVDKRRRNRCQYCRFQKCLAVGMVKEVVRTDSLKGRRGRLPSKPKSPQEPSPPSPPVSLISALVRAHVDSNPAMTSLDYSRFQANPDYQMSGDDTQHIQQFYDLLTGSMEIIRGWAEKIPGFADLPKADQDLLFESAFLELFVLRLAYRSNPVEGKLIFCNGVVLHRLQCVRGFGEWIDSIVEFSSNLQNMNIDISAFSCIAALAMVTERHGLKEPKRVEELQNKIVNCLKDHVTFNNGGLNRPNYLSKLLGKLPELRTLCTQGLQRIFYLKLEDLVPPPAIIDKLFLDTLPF
In short: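 HepG2 / transient MRTU transfection / 24 h compound exposure / RT-PCR + CE fluorescence of reporter mRNA / gain-of-signal vs DMSO.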
In the case of O=C1C(c2[nH]c3ccc(S(=O)(=O)O)cc3c2O)=Nc2ccc(S(=O)(=O)O)cc21, the outcome is reported as “inactive”.
For O=Cc1ccc(Cl)c([N+](=O)[O-])c1, the outcome was “inactive”.
With CC(=O)[C@H]1CC[C@H]2[C@@H]3CC=C4C[C@@H](O)CC[C@]4(C)[C@H]3CC[C@]12C the outcome was “inactive”.
In the case of O=S(=O)(O)c1ccc(O)c2ncccc12, the outcome is reported as “inactive”.
NCCCCCCN was tested, and the outcome was “inactive”.
For CCCCCC=CCC(=O)OC, the outcome was “inactive”.
With C#C[C@]1(O)CC[C@H]2[C@@H]3CCC4=Cc5oncc5C[C@]4(C)[C@H]3CC[C@@]21C the outcome was “inactive”.
For CC(=O)/C=C/C1=C(C)CCCC1(C)C, the outcome was “inactive”.
In the case of O=C(O)c1ccc(C(=O)O)cc1, the outcome is reported as “inactive”.
For CC(C)C[C@H]1C(=O)N2CCC[C@H]2[C@]2(O)O[C@](NC(=O)[C@@H]3C=C4c5cccc6[nH]c(Br)c(c56)C[C@H]4N(C)C3)(C(C)C)C(=O)N12, the AC50 was 5.67 µM (active).
In the case of O=C(O)CN(CCN(CC(=O)O)CC(=O)O)CCN(CC(=O)O)CC(=O)O, the outcome is reported as “inactive”.
CCN(CC)c1ccc(C(=C2C=CC(=[N+](CC)CC)C=C2)c2ccc(S(=O)(=O)O)cc2S(=O)(=O)[O-])cc1 was tested, and the outcome was “inactive”.
In the case of Clc1ccc(Cl)c(Cl)c1Cl, the outcome is reported as “inactive”.
With OCCOCCOCCOCCO the outcome was “inactive”.
In the case of N#Cc1ccccc1, the outcome is reported as “inactive”.
CC(C)OP(=O)(CP(=O)(OC(C)C)OC(C)C)OC(C)C was tested, and the outcome was “inactive”.
In the case of NC(N)=NC(=O)c1nc(Cl)c(N)nc1N, the outcome is reported as “inactive”.
With CCCCCCCCCC=O the outcome was “inactive”.
In the case of CC(C)C(C)(C)C(C)(C)C(C)(C)S, the outcome is reported as “inactive”.
For C[C@]12CC[C@H]3[C@@H](CCC4=CC(=O)CC[C@@]43C)[C@@H]1CC[C@@H]2C(=O)CO, the outcome was “inactive”.
In the case of O=c1oc(=O)c2cc3c(=O)oc(=O)c3cc12, the outcome is reported as “inactive”.
